63 compounds from PubChem BioAssay AID2018 (Sanford-Burnham Center for Chemical Genomics, 2009) can be followed below.

Among all 1,200 compounds or so, about 600 (50%) were called active. The set was probably picked from earlier hits. The list shows a part of the results. Potency and affinity values are given separately. A number with no mark means an inactive call. Rule as the data show it: active = inhibition above about 42%; inactive = the rest.

One may read the inhibition as the change of the read-out against control, counted positive when it falls.

For the assay, the target named is SUMO-conjugating enzyme UBC9 (Homo sapiens) (UniProt P63279). As to the kind of experiment: blockers of UBC9-mediated SUMO conjugation – biochemical, AlphaScreen, SUMOylation inhibitor project, confirmation (AID 2018). Particulars: AlphaScreen in vitro SUMOylation assay; at 35 µM; stronger effect = higher value. (In general: Bead proximity is the source of the signal in Alpha formats.)
Chain of SUMO-conjugating enzyme UBC9 (Homo sapiens) (P63279 whole entry, looked up): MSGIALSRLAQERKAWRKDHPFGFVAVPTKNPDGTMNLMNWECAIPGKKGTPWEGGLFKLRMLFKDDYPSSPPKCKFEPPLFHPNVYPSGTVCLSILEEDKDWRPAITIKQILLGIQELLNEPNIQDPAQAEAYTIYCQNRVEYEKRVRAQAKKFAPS
Take `COc1ccc2oc(=O)c(C(=O)NCc3ccco3)cc2c1`: the inhibition was -14.1%.

Take `Cc1ccc(S(=O)(=O)C(C#N)c2nc3ccccc3nc2N2CCCC2)cc1` (stereo not drawn): the inhibition was 44.2% (active).

`N#Cc1c(N(CCO)CCO)nc(N)c2c(N)nc3c(c12)CC(=O)N3Cc1cccs1`: the inhibition was 52.9% (active).

In the case of `O=c1[nH]cc(I)cc1I`, the inhibition is 8.4%.

With `COC(=O)C1C(O)=C(C(C)=Nc2cccc3ccccc23)C(=O)CC1(C)C` (stereo not drawn), the inhibition is -0.8%.

For `Cc1ccccc1-c1nc2cc(N)ccc2o1`, the inhibition was 21.4%.

Consider `CC1=CC2(O)OCCN(CCO)C2=CC1=O` (stereo not drawn), for which the inhibition was 8.3%.

`COc1ccccc1C(=O)Nc1sc2c(c1C(=O)NCc1ccco1)CCCC2`: the inhibition was 35.7%.

On to `Nc1c(C(=O)Nc2ccc(F)cc2)sc2nc(-c3ccco3)ccc12`, for which the inhibition is 35.1%.

As for `COc1cccc(Cn2cccc(NC(=O)Nc3ccccc3C)c2=O)c1`, the inhibition is 31.1%.

As for `COc1ccc(OC)c(-n2c(-c3cc(-c4ccco4)[nH]n3)n[nH]c2=S)c1`, the inhibition was 48.4% (active).

Turning to `[O-]/C(=C(\C(=S)Nc1cccc2ccccc12)[n+]1ccccc1)c1ccc(Cl)s1`, the inhibition is 53.6% (active).

As to `O=C1C(=O)c2ccccc2C(O)=C1CCCCl`, the inhibition is 102% (active).

`Nc1ccc2c(c1)C/C(=C/c1ccco1)C2=O`: the inhibition is 13.8%.

For `Cn1c(=O)c(Nc2ccc(O)cc2)c2c3c(cccc31)C(=O)c1ccccc1-2`, the inhibition is 91.8% (active).

As to `CCOC(=O)c1c(NC(=O)c2ccco2)n(C2CCCCC2)c2nc3ccccc3nc12`, the inhibition was 63.5% (active).

As for `O=C1NC(=O)c2cc(NC(=O)C3CCCCC3)ccc21`, the inhibition was 8.7%.

`Nc1c(Cl)cc(NC(=O)c2ccccc2C(=O)O)cc1Br`: the inhibition was 8%.

With `COc1cccc(/C=N/NC(=O)C(=O)N/N=C/c2cccc(OC)c2O)c1O`, the inhibition was 98.6% (active).

Take `O=C1N=c2ccccc2=C1c1c(O)n(-c2cccc(F)c2)[nH]c1=O`: the inhibition is 12%.

For `COCCNC(=O)c1c(N)n(CCC2=CCCCC2)c2nc3ccccc3nc12`, the inhibition was 4.1%.

With `CC(NC(=O)Nc1ccc(O)cc1)(C(F)(F)F)C(F)(F)F`, the inhibition is 1.3%.

For `COCCn1nnnc1C(c1cc2ccc(OC)cc2[nH]c1=O)N1CCc2ccccc2C1` (stereo not drawn), the inhibition is 4.8%.

For the compound `CC1=NN(c2ccc(Br)cc2)C(=O)/C1=C/c1cccs1`, the inhibition is 59.4% (active).

With `O=C(N/N=C/c1ccc(-c2ccc(Cl)c(C(=O)O)c2)o1)c1cc2c(ccc3ccccc32)o1`, the inhibition is 102% (active).

For the compound `Cc1c(C(=O)c2ccc(F)cc2F)c2ccccn2c1CCC#N`, the inhibition is 15.4%.

In the case of `O=[N+]([O-])c1cc(CN2CCN(c3cccc(C(F)(F)F)c3)CC2)c2cccnc2c1O`, the inhibition is 64.3% (active).

Consider `C=CCN1C(=O)N(/C=C/C)c2cccc3cccc1c23`, for which the inhibition was -14.9%.

As to `O=C(CNc1cccc2ccccc12)N/N=C/c1ccccn1`, the inhibition was -1.7%.

Turning to `O=c1oc2cc(O)ccc2cc1-c1ccc(F)cc1`, the inhibition is 15.5%.

`NC(=O)N/N=C/c1ccc2cccc(OCc3ccccc3)c2n1`: the inhibition was 31.5%.

For `CCOC(=O)c1c(C)oc2c1c(C=NCCO)c(O)c1ccccc12`, the inhibition is 99.7% (active).

Consider `CC1CCN(CCCn2c(=S)[nH]c3ccc(N4CCOCC4)cc3c2=O)CC1`, for which the inhibition was -13.8%.

`CCN(CC(=O)c1c(N)n(C)c(=O)n(C)c1=O)c1cccc2ccccc12`: the inhibition was -12.9%.

As for `Cc1nn2cc(-c3ccccc3)nc2[nH]c1=O`, the inhibition is 9.6%.

For `COC(=O)Cn1c2ccc(C)cc2c2nc(C)sc21`, the inhibition is 30.1%.

In the case of `COc1cc(CNc2ccc(O)cc2)cc(Br)c1OCc1ccccc1`, the inhibition is 89.1% (active).

Regarding `Cc1ccc(C)c(S(=O)(=O)c2c(N)n(/N=C/c3ccco3)c3nc4ccccc4nc23)c1`, the inhibition was 23%.

`Cc1cc(NCCO)c2cc(O)ccc2n1`: the inhibition is 3%.

For `Cc1ccc(Nc2nc(=O)c3cc([N+](=O)[O-])ccc3s2)cc1`, the inhibition is 24.2%.

Turning to `CCOc1cc2c(C#N)c(N3CCNCC3)nc(N)c2c(N)n1`, the inhibition is 18.3%.

Turning to `COCCn1c(-c2ccco2)nc2nc3ccccc3nc21`, the inhibition is 19.2%.

Consider `Cc1c(C(=O)c2ccc(Cl)cc2[N+](=O)[O-])c2ccccn2c1CCC#N`, for which the inhibition was 17.8%.

For `Fc1ccc(-c2ccnc3nc(N4CCOCC4)nn23)cc1`, the inhibition was -6.1%.

In the case of `O=C1C=C(N(CCO)Cc2ccccc2)c2ccccc2C1=O`, the inhibition is 101% (active).

Turning to `Cn1c(=O)n(C)c2cc(S(=O)(=O)NCCO)ccc21`, the inhibition was 13.1%.

On to `S=c1[nH]nc(-c2ccccc2Cl)n1/N=C/C=C/c1ccco1`, for which the inhibition is 34.1%.

In the case of `O=[N+]([O-])c1cc2c(cc1CN1CCN(CCOCCO)CC1)OCO2`, the inhibition is 12.3%.

Consider `S=C(Nc1ccc2nsnc2c1)NC1CCCCC1`, for which the inhibition is 95.3% (active).

For the compound `Cc1oc2c(c(C)cc3oc(=O)c(CC(=O)NCC(=O)NCC(=O)O)c(C)c32)c1C`, the inhibition is -1.1%.

As to `Cn1c(CNc2ccc(O)cc2)nc2ccccc21`, the inhibition is 16.9%.

Take `COc1ccc(-n2nc3cc(C)c(N)c(Br)c3n2)cc1`: the inhibition is 18.3%.

With `COc1cc(/C=C2/C(=O)N(c3ccccc3)N=C2C)ccc1OS(=O)(=O)c1ccccc1`, the inhibition is 91.3% (active).

Consider `Cc1ccc(NC(=O)Nc2ccno2)cc1`, for which the inhibition is -5.1%.

`O=C(Nc1ccc2nc(-c3ccco3)c(-c3ccco3)nc2c1)N1CCN(c2ccccn2)CC1`: the inhibition was 76.6% (active).

For `COc1c(C)oc2cc(O)ccc2c1=O`, the inhibition was 3.3%.

Consider `Cc1cccn2c(=O)c3cc(S(=O)(=O)c4ccc(F)cc4)c(=N)n(Cc4ccco4)c3nc12`, for which the inhibition was 7.6%.

Consider `CCOc1ccc(C2C=C(c3ccccc3)Nc3ncnn32)cc1` (stereo not drawn), for which the inhibition was 13.5%.

With `COCCn1c(N)c(C(=O)NCC2CCCO2)c2nc3ccccc3nc21` (stereo not drawn), the inhibition was 42.3% (active).

With `CC(C)(C)c1ccc(C(=O)NNc2cc(N3CCOCC3)nc(N3CCOCC3)n2)cc1`, the inhibition was 23.5%.

On to `COc1ccc(C(=O)CSc2nnc(-c3ccco3)c(-c3ccco3)n2)cc1`, for which the inhibition is 43% (active).

Consider `CCc1ccc2c(c1)c1nc(C)sc1n2CC`, for which the inhibition is 20.9%.

For the compound `O=[N+]([O-])c1cccc2cn[nH]c12`, the inhibition was -0.5%.
